The text below walks through data of PubChem BioAssay (Tox21).

Assay [1] is described as follows: qHTS assay to identify small molecule agonists of the RXR signaling pathway - cell viability counter screen (AID 1159529). Further: nearly all actives have a fitted effect of over 50% in size. Further: potency means the concentration at half of the fitted maximal effect. In a few lines: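 CellTiter-Glo luminescence gave viability in the wells also read for beta-lactamase. Cells (RXR-alpha-UAS-bla HEK 293T, 2% charcoal-stripped FBS medium) had 5 hr plating, then 16 hr compound exposure at 37 C; tetraoctyl ammonium bromide served as positive control.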
For orientation: Quantitative high-throughput screening tests each substance at several concentrations.

Assay [2] in a line: qHTS assay to identify small molecule antagonists of the retinoid acid receptor (RAR) signaling pathway - cell viability counter screen (AID 1159551). Further: nearly all actives have a fitted effect of over 35% in size. In a few lines: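 Retinol-stimulated (1 uM final) C3RL4 cells, compound 6 h, 37 C; readout CellTiter-Glo luminescence (ATP) after 30 min RT incubation.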
The target in assay [3] is Luciferin 4-monooxygenase (Photinus pyralis) (UniProt P08659). The experiment in a line: qHTS assay to identify small molecule inhibitors of firefly luciferase (AID 1224835). Further: series mostly up to about 120 µM; nearly all actives have a fitted effect of over 25% in size. In a few lines: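 Biochemical qHTS: compounds run as interplate titrations against purified firefly enzyme, with D-luciferin and ATP each at its KM concentration. Light output recorded by CCD imaging.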
Chain of Luciferin 4-monooxygenase (Photinus pyralis) (P08659 whole entry, looked up): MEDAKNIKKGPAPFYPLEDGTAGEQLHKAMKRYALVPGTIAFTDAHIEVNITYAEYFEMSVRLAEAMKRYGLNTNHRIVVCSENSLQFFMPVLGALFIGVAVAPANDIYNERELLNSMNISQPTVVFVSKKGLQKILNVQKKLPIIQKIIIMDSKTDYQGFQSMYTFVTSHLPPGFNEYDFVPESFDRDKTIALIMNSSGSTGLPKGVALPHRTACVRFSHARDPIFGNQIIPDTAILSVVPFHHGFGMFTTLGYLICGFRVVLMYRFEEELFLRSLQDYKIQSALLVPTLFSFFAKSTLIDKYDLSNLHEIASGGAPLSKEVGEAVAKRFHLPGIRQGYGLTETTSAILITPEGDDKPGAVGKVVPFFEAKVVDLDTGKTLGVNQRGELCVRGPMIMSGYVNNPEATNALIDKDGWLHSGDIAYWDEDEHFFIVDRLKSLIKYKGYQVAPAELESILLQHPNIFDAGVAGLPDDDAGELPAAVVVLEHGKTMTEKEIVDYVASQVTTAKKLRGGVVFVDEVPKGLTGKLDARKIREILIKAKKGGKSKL

Assay [4] in a line: qHTS assay to identify small molecule agonists of the constitutive androstane receptor (CAR) signaling pathway - cell viability counter screen (AID 1224836). Further: series mostly up to about 92 µM; nearly all actives have a fitted effect of over 45% in size. In a few lines:
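Cell viability multiplexed with the CAR agonist screen: CellTiter-Fluor fluorescence after 23 hr at 37 C. HepG2-CYP2B6-hCAR cells got compounds at 15 concentrations with PK11195 at 0.75 uM final.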

Assay [5] can be described thus: qHTS assay to identify small molecule antagonists of the constitutive androstane receptor (CAR) signaling pathway - cell viability counter screen (AID 1224837). Further: series mostly up to about 92 µM; nearly all actives have a fitted effect of over 45% in size. The procedure, abridged:
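Counter screen run in HepG2-CYP2B6-hCAR cells: 4 hr settle, compound titration (15 concentrations) with 50 nM CITCO, 23 hr at 37 C/5% CO2, CellTiter-Fluor fluorescence.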

Assay [6] concerns the target Nuclear receptor subfamily 1 group I member 3 (Homo sapiens) (UniProt Q14994). The experiment in a line: qHTS assay to identify small molecule antagonists of the constitutive androstane receptor (CAR) signaling pathway (AID 1224838).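 Further: HepG2 cells stably expressing hCAR with CYP2B6 luciferase reporter stimulated by CITCO; nearly all actives have a fitted effect of over 40% in size.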 The procedure, abridged: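 Cell line: HepG2 double-stable for hCAR and CYP2B6-2.2kb reporter. Agonist: CITCO, 50 nM final. Compounds: 15 concentrations, 24 h, 37 C. Detection: ONE-Glo luminescence.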

Assay [7] shares this target. The experiment in a line: qHTS assay to identify small molecule agonists of the constitutive androstane receptor (CAR) signaling pathway (AID 1224839). Further: potency means the concentration at half of the fitted maximal effect; nearly all actives have a fitted effect of over 15% in size. The procedure, abridged:
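Luminescent ONE-Glo read-out after 24 hr, 37 C exposure of double-stable HepG2-CYP2B6-hCAR reporter cells to a 15-point compound series, in the presence of 0.75 uM PK11195 (final).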

Assay [8] can be described thus: qHTS assay to identify small molecule antagonists of the estrogen related receptor signaling pathway with the pleiotropic PPARgamma coactivator (PGC) from Tox21 10K library - cell viability counter screen (AID 1224840; active means well fitted cell-killing curve with a large enough effect in the repeat runs, not every such curve was filed as active; further: nearly all actives have a fitted effect of over 40% in size; further: potency means the concentration at half of the fitted maximal effect). In a few lines:
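Following seeding of 2,000 PGC/ERR cells/well and 6 hours' incubation, test compounds were delivered in DMSO. The plates then sat 17.5 hours at 37 C before a fluorogenic live-cell protease reagent (CellTiter-Fluor) was read after 30 min.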

The target in assay [9] is Thyrotropin receptor (Homo sapiens) (UniProt P16473). As to the kind of experiment: qHTS assay to identify small molecule agonists of the thyroid stimulating hormone receptor (TSHR) signaling pathway (AID 1224843; calls by dose curve; further: nearly all actives have a fitted effect of over 45% in size; further: potency means the concentration at half of the fitted maximal effect). The procedure, abridged:
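Steps: seed 800 TSHR-HEK293 cells per well; add test compound and hold 30 min at ambient temperature; dispense cAMP-d2 then anti-cAMP cryptate; incubate 1 h at ambient; measure fluorescence intensity.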

Assay [10] in a line: qHTS assay to identify small molecule agonists of the hypoxia (HIF-1) signaling pathway - cell viability counter screen (AID 1224844; calls by dose curve; further: nearly all actives have a fitted effect of over 50% in size; further: potency means the concentration at half of the fitted maximal effect). The procedure, abridged:
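Cells (HRE-bla ME-180, 2,000 per well) sat 5 hrs at 37C, got compound for 17 hrs, were read for CCF4-AM FRET, and were finally lysed with CellTiter-Glo for a 30 min room-temperature luminescence read.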

Assay [11] is described as follows: qHTS assay to identify small molecule antagonists of the estrogen related receptor (ERR) signaling pathway from Tox21 library - cell viability counter screen (AID 1224834). Further: nearly all actives have a fitted effect of over 30% in size. Further: potency means the concentration at half of the fitted maximal effect. In a few lines: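 After 17.5 h of compound exposure at 37 C, ERR cells are incubated with CellTiter-Fluor for 30 min and fluorescence intensity serves as the viability measure.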
Assay [12] is described as follows: qHTS assay to identify small molecule antagonists of the retinoic acid receptor (RAR) signaling pathway (AID 1159552; further: nearly all actives have a fitted effect of over 50% in size; further: potency means the concentration at half of the fitted maximal effect). In a few lines:
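Luminescent RARE reporter read-out in C3RL4 cells: 6 hr co-treatment at 37 C of test compounds with retinol at 1 uM final. Cells plated overnight beforehand; luciferase reagent incubated 30 min at room temperature before reading.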

Assay [13] in a line: qHTS assay to identify small molecule agonists of the retinoic acid receptor (RAR) signaling pathway (AID 1159553). The procedure, abridged:
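Reporter readout comes from luciferase under RARE control in C3RL4 cells; compound exposure lasts 6 hr at 37 C in 5% CO2, and luminescence is recorded following a 30 min room-temperature incubation with reagent.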

The nature of assay [14]: qHTS assay to identify small molecule antagonists of the estrogen related receptor signaling pathway with the pleiotropic PPARgamma coactivator (PGC) from Tox21 10K library (AID 1224841; call rule not given here; further: actives are mostly falling curves and most rising ones were filed inactive; nearly all actives have a fitted effect of over 50% in size; further: potency means the concentration at half of the fitted maximal effect). The procedure, abridged:
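qHTS antagonist format: PGC/ERR cells, 2k/well, compound in DMSO by pin transfer after 6 h attachment, 18 h treatment at 37 C, One-Glo luminescence read at 30 min.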

Assay [15] in a line: qHTS assay to identify small molecule agonists of the estrogen related receptor signaling pathway with the pleiotropic PPARgamma coactivator (PGC) from Tox21 10K library (AID 1224842). Further: nearly all actives have a fitted effect of over 15% in size. The procedure, abridged: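 PGC/ERR reporter cell line, 2,000 cells per well, incubated 6 h at 37 C before 23 nL compound in DMSO was added. After 18 h at 37 C, One-Glo luminescence read following 30 min at room temperature.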

SMILES strings stand for the structures. Records with an inconclusive call do not appear. Values without a mark were called inactive. Active and inactive are the calls of the source. Unless noted, the call rests on the fitted dose curve; in most records, active means well fitted curve in the direction sought with a large enough effect in the repeat runs; inconclusive means weak or mixed curves; inactive means no such curve, though single readings can be large; an effect the other way counts as inactive or inconclusive.

Chain of Nuclear receptor subfamily 1 group I member 3 (Homo sapiens) (Q14994 whole entry, looked up): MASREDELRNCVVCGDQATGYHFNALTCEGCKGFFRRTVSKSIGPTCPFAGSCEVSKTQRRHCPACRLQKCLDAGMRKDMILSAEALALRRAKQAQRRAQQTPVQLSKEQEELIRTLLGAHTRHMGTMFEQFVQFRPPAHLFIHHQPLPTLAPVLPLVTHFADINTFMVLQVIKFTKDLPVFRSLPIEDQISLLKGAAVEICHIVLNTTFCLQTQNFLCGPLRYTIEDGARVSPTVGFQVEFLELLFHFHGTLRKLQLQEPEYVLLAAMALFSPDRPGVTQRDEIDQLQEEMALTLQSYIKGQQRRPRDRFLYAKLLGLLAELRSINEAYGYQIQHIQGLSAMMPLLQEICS
Chain of Thyrotropin receptor (Homo sapiens) (P16473 whole entry, looked up): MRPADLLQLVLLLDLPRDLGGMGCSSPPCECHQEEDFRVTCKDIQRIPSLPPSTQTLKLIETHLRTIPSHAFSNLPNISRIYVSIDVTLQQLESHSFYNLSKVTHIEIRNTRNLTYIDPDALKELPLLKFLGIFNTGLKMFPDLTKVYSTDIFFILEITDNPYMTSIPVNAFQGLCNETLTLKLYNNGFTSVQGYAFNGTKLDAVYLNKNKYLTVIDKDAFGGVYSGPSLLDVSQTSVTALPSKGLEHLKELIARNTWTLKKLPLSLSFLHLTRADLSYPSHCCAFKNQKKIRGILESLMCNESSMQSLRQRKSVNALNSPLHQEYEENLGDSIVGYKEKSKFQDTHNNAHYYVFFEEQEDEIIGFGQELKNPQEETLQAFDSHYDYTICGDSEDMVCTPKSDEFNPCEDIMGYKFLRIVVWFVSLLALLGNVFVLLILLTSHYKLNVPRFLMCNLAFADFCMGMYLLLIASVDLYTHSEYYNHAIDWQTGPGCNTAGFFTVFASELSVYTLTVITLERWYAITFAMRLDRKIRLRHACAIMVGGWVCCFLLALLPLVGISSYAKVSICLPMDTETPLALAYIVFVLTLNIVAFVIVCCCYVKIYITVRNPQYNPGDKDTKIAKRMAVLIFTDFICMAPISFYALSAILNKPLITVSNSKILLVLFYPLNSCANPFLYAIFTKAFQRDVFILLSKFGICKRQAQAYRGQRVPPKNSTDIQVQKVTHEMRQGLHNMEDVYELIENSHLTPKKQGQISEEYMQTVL

For the compound `CSc1nc(N=[N+]=[N-])nc(NC(C)C)n1`, the Potency result in assay [1], in assay [2], in assay [3], in assay [4], in [5] and in [6] was “inactive” throughout. Also, the Potency result in [8], in [9] and in assay [10] was “inactive” in each case. For the same compound, the Potency in assay [7] was 54.5 µM (active).
Regarding `CC(C(=O)c1ccccc1)N(C)C` (centres undefined), the Potency result in [1], in assay [2], in assay [11], in assay [3], in assay [4] and in assay [5] was “inactive” in each case. Also, the Potency entry in [8] and in [10] was “inactive” each time.
As for `c1cc2c(c(N3CCNCC3)c1)OCCO2`, the Potency result in assay [1], in assay [12], in assay [13], in assay [11], in [3] and in [4] was “inactive” in each case. Also, the Potency result in [5], in assay [8], in assay [9] and in assay [10] was “inactive” in each case.
On to `CCN(CC)CCOC(=O)C(C)(c1ccccc1)c1ccccc1`, for which the Potency entry in [1], in [12], in assay [13], in assay [11], in assay [3] and in [4] was “inactive” throughout. Further, the Potency result in [5], in assay [6], in [8], in assay [14], in assay [9] and in assay [10] was “inactive” in each case. Moreover, the result in [15] was inactive.
Turning to `N#CC(CCc1ccc(Cl)cc1)(Cn1cncn1)c1ccccc1` (centres undefined), the Potency in assay [1] was 24.5 µM (active); in [12], 61.1 µM (active); in assay [11] it was 30.6 µM (active); in [8], 34.4 µM (active); in [14] it was 34.4 µM (active); in assay [9], 8.63 µM (active). In addition, the Potency in [10] was 30.9 µM (active). In addition, the Potency result in assay [13], in [3] and in [6] was “inactive” in each case. Besides, the call in [15] was inactive.
Consider `O=[N+]([O-])c1cccc(O)c1`, for which the Potency entry in assay [1], in [13], in assay [11], in assay [3], in assay [4] and in assay [5] was “inactive” in each case. Besides, the Potency entry in [6], in [8], in [9] and in assay [10] was “inactive” throughout.
Consider `CN1C[C@@H](NS(=O)(=O)N(C)C)C[C@@H]2c3cccc4c3c(cn4C)C[C@H]21`, for which the Potency result in [1], in [2], in assay [11], in assay [3], in [4] and in assay [5] was “inactive” each time. Moreover, the Potency entry in assay [8], in [9] and in [10] was “inactive” throughout.
Consider `OCCBr`, for which the Potency entry in [1], in assay [2], in [11], in assay [3], in [4] and in assay [5] was “inactive” throughout. Also, the Potency result in assay [8], in [9] and in [10] was “inactive” each time.
In the case of `CC(C)(C)NCC(O)c1cc(Cl)c(N)c(Cl)c1` (centres undefined), the Potency entry in [1], in [2], in assay [3], in [8], in [14] and in assay [10] was “inactive” in each case. The Potency in assay [9] is 0.0021 µM (active).
As for `CC(C)COP(=O)(OCC(C)C)OCC(C)C`, the Potency result in assay [1], in assay [2], in [11], in assay [3], in assay [4] and in assay [5] was “inactive” throughout. For the same compound, the Potency result in assay [8], in assay [14] and in [10] was “inactive” each time.
`O=C(O)C(Br)CBr` (centres undefined): the Potency result in assay [1], in assay [2], in assay [11], in [3], in [4] and in [5] was “inactive” in each case. Moreover, the Potency entry in [8], in assay [9] and in assay [10] was “inactive” in each case.
`CNC(=O)O/N=C(\C)SC`: the Potency entry in assay [1], in assay [2], in assay [11], in [3], in assay [4] and in assay [5] was “inactive” throughout. Further, the Potency entry in assay [8], in assay [9] and in assay [10] was “inactive” in each case.
